For part of these data: Potency and affinity values are given separately. Calls of active or inactive are those of the source.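 Rule for the calls, unless noted: active = compound raising the membrane signal above positive-control mean plus 3 SD in both repeats, and a primary screen hit; inactive = the rest.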

Experiment [1] concerns TRPC4 beta (transient receptor potential cation channel C4), mouse. The experiment is described as follows: activators of mouse TRPC4 channel, confirmation, cell-based, Fluo4 calcium, HEK293 TRPC4beta/mu-opioid, duplicates, 10 µM (AID 2426;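 active = fluorescence ratio normalized to control raised more than 50% in primary screen plus both repeat runs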;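 for activation: percent rise of integrated ratio over buffer wells lacking compound which define 0%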). Conditions: Fluo4 calcium fluorescence, at 10 µM; hits give high values.
Experiment [2] deals with transient receptor potential cation channel C4 beta (TRPC4), mouse. The experiment is described as follows: activators of mouse TRPC4 channel, confirmation, cell-based, second round, Fluo4, HEK293 TRPC4beta/mu-opioid, 1 µM (AID 2461;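 active = primary screen active and over 50% activation in each of two duplicate runs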;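 for activation: 0% = wells without test compound as baseline of integrated fluorescence ratio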). Conditions: Fluo4 calcium fluorescence, at 1 µM; hits give high values.
Experiment [3] relates to TRPC4 (transient receptor potential cation channel C4 beta), mouse. In words: positive allosteric modulators of mouse TRPC4, confirmation, cell-based, second round, Fluo-4, HEK293 TRPC4beta/mu-opioid, 1 µM (AID 2554;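 active = primary screen hit whose fluorescence ratio, in both repeats, exceeds the weak agonist control mean by 3 SD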). Conditions: DAMGO EC20, Fluo-4 calcium flux, at 1 µM; hits give high values.
Experiment [4] has as its system TRPC4 beta (transient receptor potential cation channel C4), mouse. The experiment is described as follows: positive allosteric modulators of mouse TRPC4, confirmation, cell-based, Fluo-4, HEK293 TRPC4beta/mu-opioid (AID 2555;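 active = primary screen hit whose calcium fluorescence ratio, in both repeats, exceeds the weak agonist control mean by 3 SD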). The note with it: DAMGO EC20, Fluo-4 calcium flux, at 10 µM; hits give high values.
For experiment [5], the target named is Short transient receptor potential channel 4 (Mus musculus) (UniProt Q9QUQ5). The experiment is described as follows: inhibitors of mouse TRPC4 channel, confirmation, cell-based, Fluo4, HEK293 TRPC4beta/mu-opioid (AID 2636;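 active = calcium signal cut by more than 3 SD below the full-agonist control yet still positive, in both repeats and the earlier primary screen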). The note with it: DAMGO, Fluo4 calcium flux, at 10 µM; hits give high values.
Experiment [6] shares this target. The experiment is described as follows: inhibitors of mouse TRPC4 channel, confirmation, cell-based, second round, Fluo4, HEK293 TRPC4beta/mu-opioid, 1 µM (AID 2637;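 active = calcium signal ratio cut to more than 3 SD under the fully stimulated control mean yet still positive, in both repeats and the primary screen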). Conditions: Fluo4 calcium flux, DAMGO, at 1 µM; hits give high values. (Calcium assays in cells follow changes in intracellular calcium, usually with a dye or a luminescent sensor.)
Experiment [7] has the same target. The experiment is described as follows: TRPC4 positive allosteric modulators, dose response, cell-based, HEK293 TRPC4/mu-opioid, Fluo-4 calcium, EC20 DAMGO (AID 434941;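 active = earlier screen potentiator hit that boosts the TRPC4 ion channel at some dose, with a dose response; inactive = no potentiation, no dose response, or not a prior hit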;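 note: calcium entry triggered by an EC20 dose of DAMGO at the co-expressed mu-opioid receptor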).
Experiment [8] shares this target. In words: mouse TRPC4 channel inhibitors, dose response, cell-based, HEK293 TRPC4/mu-opioid, Fluo-4 calcium (AID 434942;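 active = primary screen inhibitor hit that blocks the TRPC4 channel at some tested dose, yielding a dose curve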).
Experiment [9] deals with Short transient receptor potential channel 6 (Mus musculus) (UniProt Q61143). In words: inhibition of mouse TRPC6 channel, confirmation, selectivity assay for TRPC4 inhibitor project, cell-based, HEK293, membrane potential dye, duplicate (AID 434948;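 active = active in primary screen and both duplicates, each dropping signal beyond three positive-control SD with fluorescence still positive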). The note with it: HEK293 TRPC6, membrane potential dye fluorescence, at 10 µM, stimulated with maximal-effect acetylcholine; hits give high values.

Experiment [10] has the same target. In words: activation of mouse TRPC6 channel, confirmation, selectivity assay for TRPC4 activator project, cell-based, HEK293, membrane potential dye, duplicate (AID 434950;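 active = membrane potential signal rise above negative control mean plus 3 SD in both duplicates, also active in the earlier TRPC4 screen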;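 for activation: 0% = buffer only wells and 100% = acetylcholine maximal-effect wells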). The note with it: HEK293 TRPC6, membrane potential fluorescence, at 10 µM; hits give high values.
The target is the same in experiment [11]. The experiment is described as follows: TRPC6 potentiation by TRPC4 potentiator hits, confirmation, selectivity assay for TRPC4 potentiator project, HEK293 cells, membrane potential dye, duplicate (AID 434952). The note with it: HEK293 TRPC6, membrane potential dye fluorescence, at 10 µM, maximal acetylcholine added after compound; hits give high values.
The target of experiment [12] is Short transient receptor potential channel 4 (Mus musculus) (UniProt Q9QUQ5). In words: calcium flux activators in TRPC4/5HT1a cells, counter-screen for TRPC4 activator project, cell-based, second counter screen, HEK293 TRPC4/5HT1a, Fluo-4 (AID 434977;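 active = calcium signal rise above buffer-control mean plus 5 SD in both duplicates, and also a hit in the primary screen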;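 for activation: plate controls were assay buffer for no effect and maximal serotonin response for full effect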). Conditions: Fluo-4 calcium flux, at 10 µM; hits give high values.
Experiment [13] is described as follows: calcium flux inhibitors in TRPC4/5HT1a cells, confirmation, counter-screen for TRPC4 inhibitor project, cell-based, second counter screen, HEK293 TRPC4/5HT1a, Fluo-4 (AID 434978;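 active = primary screen active whose calcium signal fell more than 3 SD beyond the full-serotonin control mean in both duplicate plates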;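 note: serotonin given first at submaximal then at maximal dose after compound preincubation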). The note with it: Fluo-4 calcium flux, at 10 µM, serotonin added to trigger calcium flux; hits give high values.
The test system of experiment [14] is TRPC4 (mouse), co-expressed with 5HT1a in HEK293. The experiment is described as follows: calcium flux potentiators in TRPC4/5HT1a cells, confirmation, counter-screen for TRPC4 potentiator project, cell-based, second counter screen, HEK293 TRPC4/5HT1a, Fluo-4 (AID 434979;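 active = signal rise over 3 SD above mean of control wells given weak agonist, in both repeats and first screen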). The note with it: Fluo-4 calcium flux, at 10 µM, serotonin added at its EC20 dose; hits give high values.

Experiment [15] can be described thus: calcium flux activation in mu-opioid HEK293 cells, confirmation, counter-screen for TRPC4 activator project, cell-based, HEK293 mu-opioid receptor line (AID 449723;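 active = hit in primary screen, with calcium signal over 5 SD above buffer well mean in both duplicates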;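 note: counter screen cells carry the mu-opioid receptor alone and lack TRPC4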). The note with it: Fluo-4 calcium fluorescence, at 10 µM; hits give high values.
A short description of experiment [16]: calcium flux enhancement in mu-opioid HEK293 cells, confirmation, counter-screen for TRPC4 allosteric potentiator project, cell-based, HEK293 mu-opioid receptor line (AID 449724;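 active = calcium signal rise more than 3 SD above the low-dose agonist control mean, in both duplicate plates and the primary screen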;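 note: HEK293 cells carrying mu-opioid receptor only with no TRPC4 channel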). The note with it: Fluo-4 calcium flux, at 10 µM, compound added before EC20 DAMGO stimulus; hits give high values.

Sequence of Short transient receptor potential channel 4 (Mus musculus) (Q9QUQ5 whole entry, looked up): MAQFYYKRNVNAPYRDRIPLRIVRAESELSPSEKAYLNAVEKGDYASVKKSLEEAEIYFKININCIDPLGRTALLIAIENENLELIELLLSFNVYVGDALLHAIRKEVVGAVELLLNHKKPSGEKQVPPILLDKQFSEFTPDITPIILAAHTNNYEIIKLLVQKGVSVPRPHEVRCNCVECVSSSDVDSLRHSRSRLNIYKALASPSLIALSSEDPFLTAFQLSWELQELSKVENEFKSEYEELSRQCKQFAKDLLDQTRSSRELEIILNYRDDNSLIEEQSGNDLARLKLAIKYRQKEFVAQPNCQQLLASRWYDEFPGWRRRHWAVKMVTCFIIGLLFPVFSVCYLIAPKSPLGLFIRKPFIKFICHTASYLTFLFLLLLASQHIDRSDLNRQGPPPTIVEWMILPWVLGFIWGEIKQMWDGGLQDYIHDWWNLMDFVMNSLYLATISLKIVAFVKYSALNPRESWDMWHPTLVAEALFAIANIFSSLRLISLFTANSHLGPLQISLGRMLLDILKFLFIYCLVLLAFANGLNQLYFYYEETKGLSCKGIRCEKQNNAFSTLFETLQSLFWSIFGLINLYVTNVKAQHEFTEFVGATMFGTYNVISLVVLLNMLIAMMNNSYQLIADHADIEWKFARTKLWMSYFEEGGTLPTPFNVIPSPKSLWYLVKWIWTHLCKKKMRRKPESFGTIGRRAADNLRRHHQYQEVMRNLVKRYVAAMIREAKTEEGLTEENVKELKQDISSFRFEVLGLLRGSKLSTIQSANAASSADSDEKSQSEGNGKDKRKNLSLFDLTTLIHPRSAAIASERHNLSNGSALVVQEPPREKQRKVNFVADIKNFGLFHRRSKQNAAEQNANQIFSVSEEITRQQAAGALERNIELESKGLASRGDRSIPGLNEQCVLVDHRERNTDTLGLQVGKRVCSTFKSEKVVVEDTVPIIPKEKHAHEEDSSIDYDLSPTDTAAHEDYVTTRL
Sequence of Short transient receptor potential channel 6 (Mus musculus) (Q61143 whole entry, looked up): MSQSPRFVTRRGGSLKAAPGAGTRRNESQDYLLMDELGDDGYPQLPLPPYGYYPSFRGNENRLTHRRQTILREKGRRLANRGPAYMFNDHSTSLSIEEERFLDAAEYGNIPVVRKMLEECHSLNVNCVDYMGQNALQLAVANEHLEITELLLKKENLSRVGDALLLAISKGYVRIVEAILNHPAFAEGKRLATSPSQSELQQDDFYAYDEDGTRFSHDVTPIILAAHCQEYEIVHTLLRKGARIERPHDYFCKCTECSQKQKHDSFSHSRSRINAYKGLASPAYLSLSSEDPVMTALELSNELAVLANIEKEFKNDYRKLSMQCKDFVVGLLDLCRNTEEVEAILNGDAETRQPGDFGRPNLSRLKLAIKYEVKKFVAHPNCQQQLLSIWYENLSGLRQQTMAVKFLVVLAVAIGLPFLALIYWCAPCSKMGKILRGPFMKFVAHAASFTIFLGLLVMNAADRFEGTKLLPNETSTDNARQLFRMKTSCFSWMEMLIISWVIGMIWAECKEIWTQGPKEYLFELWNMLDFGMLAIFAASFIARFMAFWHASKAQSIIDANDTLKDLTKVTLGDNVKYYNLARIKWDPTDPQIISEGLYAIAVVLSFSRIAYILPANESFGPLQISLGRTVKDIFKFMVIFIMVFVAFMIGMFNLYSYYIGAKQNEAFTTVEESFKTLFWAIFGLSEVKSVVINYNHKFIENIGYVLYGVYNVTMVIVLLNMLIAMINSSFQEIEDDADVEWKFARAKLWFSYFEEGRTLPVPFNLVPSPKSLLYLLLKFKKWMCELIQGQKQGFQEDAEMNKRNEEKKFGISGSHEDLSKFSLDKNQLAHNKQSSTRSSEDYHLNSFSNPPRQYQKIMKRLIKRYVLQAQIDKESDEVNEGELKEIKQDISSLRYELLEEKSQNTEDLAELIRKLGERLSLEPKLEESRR

In the case of `COC(=O)C1=C(C)N(Cc2ccccc2)C(=NCCc2ccccn2)N[C@H]1c1cccc(F)c1`, the activation in [1] was 109% (active); in experiment [10], 77% (active); in experiment [12], 44.2% (active). Besides, the result in experiment [2], in experiment [3], in experiment [4], in [5], in [6] and in experiment [7] was inactive. The outcome in [8], in experiment [9], in experiment [11], in experiment [13], in experiment [14] and in experiment [15] was inactive. The result in [16] was inactive.

On to `Clc1ccc(OCCNCCc2ccccc2)cc1`, for which the result in experiment [1], in [2], in experiment [3], in experiment [4], in experiment [5] and in experiment [6] was inactive. The result in experiment [7], in experiment [8], in [9], in [11], in experiment [13] and in experiment [14] was inactive. Further, the outcome in experiment [15] and in [16] was inactive. Moreover, the activation in [10] is 53% (active); in [12] it was 24.4% (active).

Take `CN(C)CCCN(C(=O)c1ccc(S(=O)(=O)N2CCCc3ccccc32)cc1)c1nc2ccc(F)cc2s1`: the results for the activation in [1] and in experiment [15] were 134% (active) and 14.7% (active), respectively. In addition, the result in experiment [2], in [3], in experiment [4], in [5], in experiment [6] and in [7] was inactive. Moreover, the result in experiment [8], in experiment [9], in experiment [10], in [11], in experiment [12] and in experiment [13] was inactive. The outcome in experiment [14] and in experiment [16] was inactive.

`COc1cc(OC)c(CN2CCC(Cc3ccccc3)CC2)cc1Br`: the activation in [1] is 121% (active); in experiment [10] it was 43.5% (active); in experiment [12], 44.9% (active). For the same molecule, the outcome in experiment [2], in experiment [3], in experiment [4], in experiment [5], in experiment [6] and in experiment [7] was inactive. For the same molecule, the result in experiment [8], in experiment [9], in experiment [11], in experiment [13], in [14] and in experiment [15] was inactive. Further, the outcome in [16] was inactive.

In the case of `CCCN(CCC)CCCNc1ccc2nnc(-c3ccc(F)cc3)n2n1`, the activation in experiment [1] is 92% (active); in experiment [12] it was 41.2% (active). The result in experiment [2], in experiment [3], in [4], in experiment [5], in experiment [6] and in experiment [7] was inactive. For the same molecule, the result in [8], in experiment [9], in experiment [10], in experiment [11], in experiment [13] and in [14] was inactive. For the same molecule, the outcome in experiment [15] and in experiment [16] was inactive.

Take `COc1ccc(-c2nn(-c3ccccc3)cc2CNCc2cccnc2)c(F)c1`: the activation in [1] was 224% (active). Also, the result in [2], in experiment [3], in [4], in [5], in experiment [6] and in [7] was inactive. The result in experiment [8], in experiment [9], in experiment [10], in experiment [11], in experiment [12] and in experiment [13] was inactive. Moreover, the outcome in experiment [14], in [15] and in experiment [16] was inactive.

As to `CCCc1c(O)nc(SCCN(CCC)CCC)[nH]c1=O`, the activation was 96% (active) in experiment [1] and 12.4% (active) in experiment [12]. Besides, the outcome in [2], in [3], in experiment [4], in experiment [5], in experiment [6] and in experiment [7] was inactive. Further, the result in [8], in experiment [9], in experiment [10], in [11], in [13] and in experiment [15] was inactive. In addition, the outcome in [16] was inactive. Besides, the potentiation in experiment [14] was 23.3% (active).

For `CNC[C@H](CC1CCCCC1)NC[C@H](Cc1ccccc1)NCCC12CC3CC(CC(C3)C1)C2`, the activation in [1] was 219% (active); in experiment [12], 63.4% (active); in experiment [15], 51.7% (active). The outcome in experiment [2], in experiment [3], in experiment [4], in experiment [5], in [6] and in experiment [7] was inactive. Also, the result in experiment [8], in [9], in experiment [10], in experiment [11], in experiment [13] and in experiment [14] was inactive. In experiment [16], the result was inactive.

As to `CCOc1ccccc1CN1CCNC(=O)C1CC(=O)N(C)CCc1ccccn1` (stereo not given), the activation is 235% (active) in experiment [1], 76% (active) in [2], 27% (active) in experiment [10] and 72.6% (active) in [12]. Besides, the outcome in experiment [3], in [4], in experiment [5], in experiment [6], in experiment [7] and in experiment [8] was inactive. Further, the result in experiment [9], in [11], in experiment [13], in experiment [14], in experiment [15] and in experiment [16] was inactive.

Take `O=C(NC(=S)NNC(=O)[C@H]1C[C@@H]1c1ccccc1)c1cccc(F)c1`: the activation in experiment [1] was 213% (active); in experiment [12], 140% (active); in experiment [15], 30.6% (active). Also, the outcome in [2], in experiment [3], in experiment [4], in experiment [5], in experiment [6] and in experiment [7] was inactive. Besides, the result in experiment [8], in experiment [9], in [10], in [11], in experiment [13] and in experiment [14] was inactive. The outcome in experiment [16] was inactive.

For `CCc1nc(NCCc2ccccn2)c2nnn(Cc3ccccc3F)c2n1`, the activation in experiment [1] is 154% (active); in experiment [10], 49% (active); in experiment [12] it was 36.2% (active). Further, the outcome in [2], in experiment [3], in experiment [4], in experiment [5], in [6] and in [7] was inactive. Also, the result in experiment [8], in experiment [9], in experiment [11], in experiment [13], in experiment [14] and in [15] was inactive. Besides, the result in [16] was inactive.

Regarding `Cc1ccc(N2CCN(c3ccc(NCc4nc5ccccc5n4C)cc3)CC2)cc1`, the activation in experiment [1] is 79% (active). In addition, the outcome in [2], in experiment [3], in experiment [4], in [5], in [6] and in [7] was inactive. The result in experiment [8], in [9], in experiment [10], in experiment [11], in experiment [12] and in [13] was inactive. Moreover, the outcome in experiment [14], in experiment [15] and in [16] was inactive.

On to `COC(=O)c1ccc(N2CCN(C)CC2)c(NC(=O)COc2ccccc2)c1`, for which the values for the activation in [1] and in experiment [12] were 86% (active) and 12.3% (active), respectively. In addition, the result in [2], in experiment [3], in experiment [4], in experiment [5], in [6] and in [7] was inactive. For the same molecule, the outcome in experiment [8], in experiment [9], in experiment [10], in experiment [11], in [13] and in experiment [14] was inactive. Further, the result in [15] and in experiment [16] was inactive.

Take `O=C(Nc1nnc(-c2ccccc2Cl)o1)c1nc2ccccc2s1`: the activation was 143% (active) in experiment [1], 91.4% (active) in [12] and 30.2% (active) in [15]. Further, the outcome in experiment [2], in [3], in [4], in experiment [5], in experiment [6] and in experiment [7] was inactive. Further, the result in [8], in experiment [9], in experiment [10], in experiment [11], in [13] and in experiment [14] was inactive. The result in experiment [16] was inactive.

With `O=C(C1CCCN(Cc2ccccc2F)C1)N1CCc2ccccc2C1` (stereo not given), the activation in experiment [1] was 96% (active); in [2], 98% (active); in experiment [10] it was 56.5% (active); in [12], 40.5% (active). The result in [3], in experiment [4], in experiment [5], in experiment [6], in [7] and in experiment [8] was inactive. In addition, the result in experiment [9], in [11], in experiment [13], in experiment [14], in experiment [15] and in experiment [16] was inactive.
